Assay results from PubChem BioAssay AID1566 (Sanford-Burnham Center for Chemical Genomics, 2009).
“And” between values parts separate entries of the source, which are not always exact repeats. Equal values may be shown once. Hit rate of the full screen: of about 290,000 compounds, about 1,800 (0.62%) were called active. No stated cut-off is given here; in the data, active means inhibition above about 50%; inactive means the rest. The entries come from a sample that favours actives as a whole.

test: inhibition of NOD2-driven NF-kB reporter – cell-based, luminescence, uHTS, HEK293 (AID 1566); conditions: HEK293 NOD2/NF-kB luciferase reporter, at 4 µM, stronger effect = higher value

Row | Compound | inhibition
1 | Cn1c(=O)oc2cc(S(=O)(=O)N3CCC(C(=O)N4CC=C(c5ccccc5)CC4)CC3)ccc21 | 7.5% (inactive)
2 | Cn1c(=O)c2c(-c3ccc(OC(F)F)cc3)cc(-c3ccccc3)nc2n(C)c1=O | -4.7% (inactive)
3 | CSc1nc(Oc2ccc3ccccc3c2)c2ccccc2n1 | -0.5% (inactive)
4 | CCOc1ccc(-c2[nH]ncc2-c2ccc(Cl)cc2)c(O)c1 | 17.2% (inactive)
5 | COCc1cc(C)nc(SCC(=O)Nc2cc(C(F)(F)F)ccc2N2CCOCC2)c1C#N | 58.6% (active)
6 | CCCCCC(C)NC(=O)c1ccoc1C (stereo unspecified) | 12.6% (inactive)
7 | CCOc1ccccc1-n1c(SCC(=O)N2CCOCC2)nc2ccccc2c1=O | 24.9% (inactive)
8 | CS(=O)(=O)N(CC(=O)Nc1cccc(Cl)c1)c1ccccc1Cl | -11.8% (inactive)
9 | CCOC(=O)C1CCN(C(=O)CS(=O)(=O)Cc2nc(-c3ccccc3Cl)oc2C)CC1 | 17.3% (inactive)
10 | O=C(Nc1ccc2snnc2c1)N1CCCCC1 | 3.3% (inactive)
11 | COc1cc(SC)ccc1C(=O)Nc1nc(C)cc(C)n1 | 10.5% (inactive)
12 | CC(C)(C)OC(=O)C(C)(C)O/N=C(\C(=O)O)c1csc(N)n1 | 12.5% (inactive)
13 | O=c1c2ccccc2c(C=Nc2ccc(S(=O)(=O)N3CCCCC3)cc2)c(O)n1-c1ccc(Cl)cn1 | -6.9% (inactive)
14 | N#Cc1c2n(c3c(=O)n(Cc4ccccc4Cl)cnc13)CCCCC2 | 16.9% (inactive)
15 | O=C(Oc1c(Cl)cc(Cl)c2cccnc12)c1cccc([N+](=O)[O-])c1 | 96.1% (active)
16 | CCc1ccc(-c2nc(CSCC(=O)NCc3ccco3)c(C)o2)cc1 | 50% (active)
17 | COc1cccc(C(=O)NNC(=O)C(=O)Nc2ccc(C)cc2)c1 | 4.6% (inactive)
18 | CCN1C(=O)/C(=C\c2ccc(-c3cccc(C(=O)OC)c3)o2)SC1=Nc1ccc(C(=O)O)cc1 | 4.2% (inactive)
19 | Cc1cc(N2CCCC2)ccc1NC(=O)COc1cccc(C(F)(F)F)c1 | 60.3% (active)
20 | COc1ccc(NC(=S)NCCc2ccccc2)c(C)c1 | 1.7% (inactive)
21 | Cc1ccccc1Nc1ccc2nonc2c1[N+](=O)[O-] | 17.9% (inactive)

Row | Compound | inhibition
22 | OCCN(CCO)CC(O)COc1ccc(Br)cc1 (stereo unspecified) | 19% (inactive) and 15.4% (inactive)
23 | O=C(CNC(=O)c1ccc(Oc2ccccc2)cc1)OC1CCCCC1=O (stereo unspecified) | 10.8% (inactive)
24 | COc1cc(/C=N\n2cnnc2)ccc1OCC(=O)Nc1ccc(C)cc1 | 12.5% (inactive)
25 | COCCCN=C1NN=C(c2cc(C)n(Cc3ccco3)c2C)CS1 | -60.2% (inactive)
26 | COCc1ccc(CN2CCC(C(=O)Nc3cccc(-c4cscn4)c3)CC2)o1 | 7.2% (inactive)
27 | COc1cccc(CN2C(=O)C(C)N(C(=O)c3ccccc3)c3ccccc32)c1 (stereo unspecified) | 51% (active)
28 | C=CCn1c(C)cc(C2=NNC(=NCC)SC2)c1C | 92.6% (active)
29 | O=C(CSc1nncc(=O)[nH]1)Nc1cccc([N+](=O)[O-])c1 | 67.8% (active)
30 | CCCCCCN1C=CC(=C2C(=O)c3ccccc3C2=O)C=C1 | -6.6% (inactive)
31 | COc1cccc(/C=N/Nc2ncnc(N)c2[N+](=O)[O-])c1OC | -39.2% (inactive)
32 | COc1cccc(/C=N/NC(=O)C[n+]2ccccc2)c1O | 1% (inactive)
33 | Cc1cc(-c2ccc([N+](=O)[O-])cc2)nc2ccccc12 | -13.5% (inactive)
34 | COc1ccc(/C(O)=C/c2nc3ccccc3n(-c3ccccc3)c2=O)cc1 | 24.8% (inactive)
35 | CC(C)CNC(=O)COC(=O)c1c2c(nc3ccccc13)CCC2 | 6.3% (inactive)
36 | CC1(c2ccccc2)NC(=O)N(CC(=O)Nc2nnc(C3CC3)s2)C1=O (stereo unspecified) | -9.7% (inactive)
37 | CCOc1ccccc1NC(=S)N(CCN(C)C)C(C)c1ccncc1 (stereo unspecified) | -15.1% (inactive)
38 | Cc1ccc(OCc2cc(C(=O)N3CCN(C)C[C@@H]3c3ccccc3)no2)cc1C | -27.5% (inactive)
39 | COc1ccc(Cc2nnc(SCc3ccc([N+](=O)[O-])cc3)o2)cc1 | 56.9% (active)
40 | COc1ccc(/C=N/n2cnc3c([nH]c4ccc(F)cc43)c2=O)cc1CN1CCCC1 | 12.1% (inactive)
41 | CN(C(=O)c1cnc(N2CCN(c3ncccn3)CC2)c2ccccc12)c1ccc(Cl)cc1 | 15.1% (inactive)
42 | O=C(O)CCSc1nc2ccccc2s1 | 65.2% (active)

Row | Compound | inhibition
43 | CCN1CCN(Cc2ccc(NC(=O)c3ccc(C)c(NC(=O)c4cccc5[nH]ccc45)c3)cc2C(F)(F)F)CC1 | -20.7% (inactive)
44 | COCCCNC(=O)C1CC(=O)OC1c1ccc(OC)c(OC)c1 (stereo unspecified) | -13% (inactive)
45 | O=C(O)c1cccc(CN2C(=O)S/C(=C/c3cccc([N+](=O)[O-])c3)C2=O)c1 | -10.3% (inactive)
46 | CC(=O)c1c(C)[nH]c(C(=O)Nc2nc(C)cs2)c1C | -21.9% (inactive)
47 | Cc1ccccc1CSc1nc2ccccc2c(=O)[nH]1 | -3.5% (inactive)
48 | Cc1nc2scc(C)n2c(=O)c1S(=O)(=O)NC(C)c1ccccc1 (stereo unspecified) | 20.2% (inactive)
49 | COc1ccc(-n2c(C)cc(/C=C3/SC(=S)N(C)C3=O)c2C)cc1 | 24.3% (inactive)
50 | COc1ccc(S(=O)(=O)Nc2cccc(S(=O)(=O)N3CCCCCC3)c2)cc1 | -4.9% (inactive)
51 | COCCn1c(C)cc(C(=O)COC(=O)c2ccc(Br)o2)c1C | 4.7% (inactive)
52 | N#CC1=C(N)Oc2n[nH]c(-c3cccnc3)c2C1c1cc(F)ccc1F (stereo unspecified) | -1.5% (inactive)
53 | OC(c1cccc(Cl)c1)c1nccc2ccccc12 (stereo unspecified) | 2.5% (inactive)
54 | Cc1nc2scc(C)n2c(=O)c1S(=O)(=O)Nc1ccc(N2CCOCC2)c(Cl)c1 | 51.2% (active)
55 | COCc1cc(C)nc(SCC(=O)Nc2ccc(N3CCOCC3)cc2)c1C#N | 5% (inactive)
56 | CCOC(=O)CNC(=O)CSc1ccc2nnc(-c3ccc(F)cc3)n2n1 | 8.4% (inactive)
57 | O=C(CC1CC2CCC1C2)OCC(=O)c1c[nH]c2ccccc12 (stereo unspecified) | 12.6% (inactive)
58 | CCCCCCc1cc2cc(C(=O)Nc3ccccc3)c(=O)oc2cc1O | -36.8% (inactive)
59 | Cn1nc(C(=O)N2CCC(C(N)=O)CC2)c2c1-c1ccccc1SC2 | 12.9% (inactive)
60 | Cc1cccnc1Nc1ncnc(N)c1[N+](=O)[O-] | 3.6% (inactive)
61 | S=C(Nc1cc(Cl)cc(Cl)c1)N1CCN(c2ccccn2)CC1 | 14.1% (inactive)
